SMILES strings stand for the structures. Hit rate of the full screen: of about 3,600 compounds, about 900 (25%) were called active. How the calls were made is not given here. These entries were drawn from the full list. Results with a measured potency or affinity are listed apart.

In this assay the target is Protein Tat (Human immunodeficiency virus type 1 group M subtype B (isolate HXB2)) (UniProt P04608). Briefly: HIV-1 Tat–TAR interaction blockers – biochemical, fluorescence polarization, FAM-labeled TAR RNA, counter-screen for Vif-APOBEC3G degradation inhibitor project, dose response (AID 1117361). Conditions: Tat-TAR RNA binding; series mostly up to 100 µM. Background: Polarisation of emitted light reports the rotation of a fluorescent probe.
For `Cn1c(=O)c2c(nc(NCCc3ccccc3)n2Cc2ccccc2)n(C)c1=O`, the result was inactive. Then `CC(=O)c1ccc(N2CCN(C(=O)C3CCC3)CC2)cc1`, with “inactive”; and `CC1(C)CC(=O)C2=C(C1)NCN(Cc1ccc3c(c1)OCO3)C2`, with “inactive”. In the case of `COC(=O)c1cccc(NC(=O)c2ccc3c(c2)C(=O)N(CC2CCCO2)C3=O)c1` (stereo unspecified), the compound was classed as inactive. As to `O=c1[nH]c2ccc(NS(=O)(=O)c3ccc(F)c(Cl)c3)cc2[nH]1`, the result was inactive.

For the compound `O=C(O)c1cccc2c1Oc1ccccc1S2(=O)=O`, the outcome was inactive.

For `CCN1CNC(=S)N(CCc2ccccc2)C1`, the result was inactive. Regarding `CCOc1ccc2nc(Cl)c(C3CC(c4ccccc4)=NN3C(=O)c3cccs3)cc2c1` (stereo unspecified), the outcome was inactive.

Regarding `O=C(NCCC1CCCCN1S(=O)(=O)c1ccc(F)cc1)C(=O)NCc1ccccn1` (stereo unspecified), the result was inactive. Then `CC(C(=O)N1CCCCC1)n1ncn2cccc2c1=O` (stereo unspecified), with “inactive”. For the compound `CCOc1ccc(N(CC(=O)N2CCC(Cc3ccccc3)CC2)S(C)(=O)=O)cc1`, the compound was called inactive. In the case of `OCCN1CCN(CC(O)COc2ccc3ccccc3c2)CC1` (stereo unspecified), the compound was called inactive. In the case of `C#CC[N+]1(CC#Cc2ccccc2)CCCC1`, the call was inactive. Take `CC1(C(=O)O)Cc2ccccc2C(=O)O1` (stereo unspecified): the result was inactive.

Consider `CC12CCC(C(=O)Nc3cc(F)ccc3F)(CC1=O)C2(C)C` (stereo unspecified), for which the compound was called inactive. In the case of `CN(C)CCCN(CCCN(C)C)C(=S)Nc1ccc(S(=O)(=O)N2CCOCC2)cc1`, the call was inactive.

Regarding `CC1(C)CC(=O)C(N=Nc2ccc(Br)cc2)=C(O)C1`, the call was inactive. Then `O=C(c1ccc(S(=O)(=O)N2CCOCC2)cc1)N1CCN(c2cccc(Cl)c2)CC1`, with “inactive”; and `COCc1nnc(NC(=O)c2ccc(S(=O)(=O)N(C)C3CCCCC3)cc2)o1`, with “inactive”. Take `O=C(c1ccccc1S(=O)(=O)NCc1ccccc1)N1CCCC1`: the result was inactive.

On to `C=CCn1c(Sc2nc(C)cs2)nc2c1c(=O)[nH]c(=O)n2C`, for which the result was inactive. For `O=C(NCc1cccnc1)C1c2ccccc2C(=O)N1C1CCCC1` (stereo unspecified), the compound was classed as inactive. `NNc1ccc([N+](=O)[O-])c2[nH][nH]c(=O)c12`: the compound was classed as inactive.

Take `CCCNC(=O)c1ccccc1NC(=O)c1ccc(CSc2ccccc2)cc1`: the result was inactive. As for `COc1ccc(-c2cc(C)nc(SCC(=O)c3cccc([N+](=O)[O-])c3)n2)cc1`, the compound was called inactive. On to `C=C1C(=O)C2=CC1CCC(=O)C1(C)CCC(OC(C)=O)C(C)(C)C1CC2O` (stereo unspecified), for which the result was inactive. As for `CCn1c(SCC(=O)n2nc(C)cc2C)nnc1-c1ccc2c(c1)OCO2`, the compound was called inactive.

Turning to `O=C(Nc1ccc(Br)cn1)C1CCN(S(=O)(=O)c2cccs2)CC1`, the call was inactive. On to `O=C(/C=C/c1cccs1)N1CCN(c2ccc(O)cc2)CC1`, for which the outcome was inactive. Consider `Cc1ccc(Nc2nc3nonc3nc2N(C)C)cc1`, for which the result was inactive. Under `CCc1nc2ccc(Cc3ccc4nc(CC)[nH]c4c3)cc2[nH]1` stands “inactive”. With `Cc1ccc(S(=O)(=O)N(CC(=O)N/N=C/c2cccc3c2OCCO3)c2ccccc2F)cc1`, the outcome was inactive.

For the compound `COCC(=O)Nc1nnc(COc2ccccc2)s1`, the compound was classed as inactive. Under `N#Cc1ccccc1NC(=O)COC(=O)c1ccc(S(=O)(=O)N2CCCC2)cc1` stands “inactive”; under `Cn1cnnc1SCC(=O)Nc1ccccc1C(=O)NC1CC1`, “inactive”. As for `Cc1ccc(-n2c(Cc3cccn3C)nnc2SCC(=O)Nc2nnc(C)s2)cc1`, the compound was called inactive. `O=C(NC(=O)N1CCN(c2ccc([N+](=O)[O-])cn2)CC1)c1c(Cl)cccc1Cl`: the result was inactive. Under `CC1CC(C)CN(S(=O)(=O)c2ccc(NC(=O)c3ccc(=O)[nH]c3)cc2)C1` (stereo unspecified) stands “inactive”; under `COc1ccc(-n2ncc3c(NCc4ccccn4)ncnc32)cc1`, “inactive”.

Consider `CC(=O)Nc1ccc(S(=O)(=O)N2CCN(Cc3ccccn3)CC2)cc1`, for which the compound was classed as inactive. With `COc1ccc(S(=O)(=O)N(CCc2ccccc2)CC(=O)NC(C)C)cc1`, the result was inactive. `O=C(Cn1c(=O)oc2ccccc21)N1CCN(S(=O)(=O)c2ccccc2)CC1`: the result was inactive. On to `CC(C)(C)OC(=O)N1CCN(c2ccc([N+](=O)[O-])cc2)CC1`, for which the compound was called inactive.

`CCOC(=O)N1CCN(c2c(NCc3ccccc3Cl)c(=O)c2=O)CC1`: the compound was classed as inactive. `CC(C)(C)C(=O)O/N=C(\N)c1c(Cl)cccc1Cl`: the compound was called inactive. Turning to `C=CCc1ccc(OCCOCCNCCCC)c(OC)c1`, the result was inactive. For the compound `Cn1c(=O)c2c(nc(CN3CCOCC3)n2CCN2CCOCC2)n(C)c1=O`, the call was inactive. On to `COc1ccc(CCNC(=O)CSc2nc(-c3ccco3)cc(C(F)(F)F)n2)cc1`, for which the result was inactive.

As for `O=C(CSc1nc(-c2ccccc2)cc(C(F)(F)F)n1)c1cccc([N+](=O)[O-])c1`, the compound was called inactive. Consider `Cc1c(F)cccc1NC(=O)CCCCCC1NC(=O)NC1C` (stereo unspecified), for which the compound was called inactive.

Regarding `Cc1ccc(S(=O)(=O)C(F)(F)F)cc1NC(=O)c1cccnc1`, the call was inactive.

For `COc1cc([N+](=O)[O-])ccc1NC(=O)Oc1ccc(NC(C)=O)cc1`, the outcome was inactive.

For the compound `O=c1cc(-c2ccc(O)c(O)c2)oc2cc(O)c(C3OC(CO)C(O)C(O)C3O)c(O)c12` (stereo unspecified), the outcome was inactive. Then `CC1C(=O)N2CCCc3cc(NC(=O)C(=O)NCc4cccnc4)cc1c32` (stereo unspecified), with “inactive”. Then `COc1cc(C2Nc3ccccc3C(=O)N2c2ccccc2)ccc1O` (stereo unspecified), with “inactive”; and `Clc1ccc(-c2nc3cnccn3c2Nc2ccc3c(c2)OCO3)cc1`, with “inactive”. For the compound `COc1cccc(-c2cc(C(=O)Nc3c(C)n(C)n(-c4ccccc4)c3=O)no2)c1`, the result was inactive.

`CC[n+]1ccc(C)c2cc(S(=O)C(F)(F)F)ccc21` (stereo unspecified): the result was inactive. Take `COc1ccc(CNC(=O)c2ccc(NC(=O)C3CCCO3)cc2)cc1` (stereo unspecified): the call was inactive. In the case of `COc1ccc(C(=O)Nc2nncs2)cc1S(=O)(=O)N1CC(c2ccccc2)CC1=O` (stereo unspecified), the call was inactive. With `COC(=O)C(C(=O)Nc1ccc(OC)cc1)C1CCCCCC1` (stereo unspecified), the compound was called inactive.

On to `COCCn1nnnc1C(c1cccs1)N1CCN(c2cc(C)ccc2C)CC1` (stereo unspecified), for which the compound was classed as inactive. For the compound `Cc1ccc(C(=O)OC2CCS(=O)(=O)c3sccc32)cc1` (stereo unspecified), the compound was called inactive. On to `COC(=O)c1ccc(NC(=O)CN2CCCC2)cc1`, for which the call was inactive. Turning to `COC(=O)Cc1ccc(NC(=S)NNC(=O)C2CC2)cc1`, the call was inactive.

For `CCc1nnc(NC(=O)CSc2nnc(Cc3ccccc3)o2)s1`, the compound was classed as inactive. With `COC(=O)c1c(NC(=O)CSc2nnc(CNc3ccc(Cl)cc3)o2)sc(C)c1C`, the call was inactive. As to `CCOC(=O)C1=C(Cn2cnc3ccccc32)NC(=O)NC1c1ccc(OC)cc1` (stereo unspecified), the outcome was inactive. Then `Cc1ccc(C(=O)Oc2ccc(C(=O)COC(=O)c3cnccn3)cc2)cc1`, with “inactive”; and `Cc1ccccc1N1CCN(Cc2c[nH]c3ccccc23)CC1`, with “inactive [at 50 µM]”; and `CSc1ccc(/C=N/n2c(C3CCCCC3)n[nH]c2=S)cc1`, with “inactive”. Consider `Cc1nc(C)c(C(=O)Nc2nc3c(C)cccc3s2)o1`, for which the call was inactive.

Regarding `Clc1ccc(Sc2cc(N3CCOCC3)nc(-c3ccccc3)n2)cc1`, the call was inactive. As for `O=C(NC1=NCCS1)C1CC2CCC1C2` (stereo unspecified), the compound was classed as inactive. Regarding `NC(=O)COC(=O)c1ccc(Oc2ccccc2)cc1`, the outcome was inactive. Under `CCOc1ccc2nc(NC(=O)CCn3cccc3)sc2c1` stands “inactive”.

Consider `CCOC(=O)N1CCN(C(=O)c2cc3c(s2)-c2ccccc2OC3)CC1`, for which the result was inactive.

On to `COc1ccc(OC)c(S(=O)(=O)N2CCN(C)CC2)c1`, for which the compound was called inactive. For `O=C1N(c2ccccc2)C2CS(=O)(=O)CC2N1c1ccc(Cl)c(Cl)c1` (stereo unspecified), the compound was called inactive. As to `COc1cccc(OC)c1C(=O)n1nc(C)cc1C`, the call was inactive. Consider `Cc1cc(S(=O)(=O)n2ccnc2)c(Cl)cc1Cl`, for which the result was inactive. `O=C(Cc1ccccn1)c1ccncc1`: the result was inactive. As to `O=C(N/N=C/c1cccnc1)c1cc(O)c(O)c(O)c1`, the outcome was inactive.

`Cc1ccc(N=Nc2ccc(O)c(/C=N\NC(=O)c3ccc(N)cc3)c2)cc1C`: the outcome was inactive. Then `CCC(Sc1nc(N)c(NC(=O)c2ccc(OC)c(OC)c2)c(=O)[nH]1)C(=O)OC` (stereo unspecified), with “inactive”; and `S=C(Nc1ccc(Oc2ccccc2)cc1)NC1CCCCC1`, with “inactive”; and `CCCCCCc1nc2c(=O)[nH]c3ccccc3c2o1`, with “inactive”. Then `CCOC(=O)COn1c(=O)c(-c2ccc(Cl)cc2)[n+]([O-])c2ccccc21`, with “inactive”; and `COc1ccccc1OCC(=O)NCC1CCCN(Cc2cnn(C(C)C)c2)C1` (stereo unspecified), with “inactive”. As to `CCC(C)c1c(O)nc(SCC(=O)N2CCOCC2)[nH]c1=O` (stereo unspecified), the compound was called inactive. Regarding `CC1(C)CCC(=O)c2ccccc21`, the compound was called inactive.

Regarding `O=C(Oc1ccccc1)c1cccc2cccnc12`, the result was inactive. `O=C(O)CCC(=O)N(Cc1cccs1)Cc1cccs1`: the call was inactive. For `CC(C)Cn1c(CCC(=O)O)ccc1-c1cccs1`, the compound was called inactive. On to `CCc1ccc(-c2nc(SCC(=O)NC3CCS(=O)(=O)C3)n[nH]2)cc1` (stereo unspecified), for which the compound was called inactive. Under `O=C(CNC(=O)Cn1cnc2sc3c(c2c1=O)CCCC3)NCc1ccccn1` stands “inactive”; under `Cc1cc(NC(=O)c2cncc(Br)c2)no1`, “inactive”. Then `O=C1c2ccccc2C(=O)N1OCCOCCOCCBr`, with “inactive”; and `O=C1CCC(CCC(=O)N2CCCC(C(=O)c3ccc4c5c(cccc35)CC4)C2)=NN1` (stereo unspecified), with “inactive”; and `CN(C)C(=O)c1ccc(COc2ccccc2Br)o1`, with “inactive”. Take `Cc1ccc(OCc2ccc(C(=O)NN)o2)cc1C`: the result was inactive. Turning to `CCOC(=O)c1cc2c(c(CCO)n1)[C@H](CCO)N(S(=O)(=O)C(C)(C)C)C2`, the call was inactive. In the case of `COc1ccc(OC)c(NC(=O)CSc2nnc(CCCO)n2-c2ccccc2)c1`, the result was inactive. Regarding `Cc1ccc(-n2c(SCC(=O)NCC3CCCO3)nc3c(c2=O)SCC3)cc1` (stereo unspecified), the result was inactive.

`O=C(CSc1nnc(-c2cccnc2)n1C1CCCCC1)NC1CCCCC1`: the result was inactive. Under `Cc1cccc(-n2c(N)cc(=O)nc2SCC(=O)NC2CCCCC2)c1` stands “inactive”; under `O=C(Cc1cc(=O)[nH]c(=O)[nH]1)NCC1CCCO1` (stereo unspecified), “inactive”; under `COc1ccc(-n2c(Cc3cccn3C)nnc2SCC(=O)Nc2ccccc2)cc1`, “inactive”.

For `N#Cc1ccccc1S(=O)(=O)N1CCN(C(=O)CN2CCCC2c2cccs2)CC1` (stereo unspecified), the compound was called inactive. `COc1ccc(C(C)NC(=O)C2C(=O)NC3(C)CC2c2ccccc2O3)cc1` (stereo unspecified): the compound was classed as inactive. On to `O=C(O/N=C\c1ccc(N2CCCCC2)c([N+](=O)[O-])c1)c1c(F)cccc1F`, for which the call was inactive.

(Values after PubChem BioAssay AID1117361 (Southern Research Institute, 2015).)
